13 compounds from PubChem BioAssay (NCI) can be followed below.

Compounds without any hit were thinned out: in the full panel of roughly 83,000, 20% have a hit.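 Compound tested at a single concentration for 48 hours in 96-well plates; a percent growth value below 10 was scored as active.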 A number with no mark means an inactive call. Active and inactive are the calls of the source.

Some test systems named below: NCI-H23 lung; NCI-H226 lung; NCI-H322M lung; HOP-62 NSCLC; NCI-H460 lung; HOP-92 NSCLC; NCI-H522 lung; A549/ATCC NSCLC; 786-0 renal; COLO 205 colon.
Experiment in all cases: NCI-60 one-dose screen, 48 h (100 = growth as untreated, 0 = no growth, -100 = all killed)
Holding throughout (details): 10 µM unless noted

For the compound `CS(=O)(=O)CCN1CC2CCCC(C2)C1`, the growth in the test on NCI-H23 lung was 99.7%; in the test with NCI-H226 lung, 121%; in the test with NCI-H322M lung, 127%; with HOP-62 NSCLC, 103%; in the test with NCI-H460 lung, 110%; in the test on HOP-92 NSCLC it was 109%. In addition, the growth with NCI-H522 lung is 97.9%; with A549/ATCC NSCLC, 99.9%; with 786-0 renal, 95.6%; in the test on COLO 205 colon it was 99%.

Regarding `COC(=O)[C@@H](C)C[C@H](Cc1ccc(F)cc1)NC(=O)c1csc([C@@H](C[C@H](C(C)C)N(C)C(=O)[C@@H](NC(=O)[C@H]2CCCCN2C)C2CC2)OC(C)=O)n1`, the growth in the test on NCI-H23 lung was 36%; in the test with NCI-H226 lung, 43.2%; in the test on NCI-H322M lung it was 39.7%; in the test with HOP-62 NSCLC, 12.2%; in the test with NCI-H460 lung it was 7% (active); in the test with HOP-92 NSCLC, 46.6%. In addition, the growth was -15.2% (active) in the test on NCI-H522 lung, 20.1% in the test on A549/ATCC NSCLC, 13.5% with 786-0 renal and -73.1% (active) in the test with COLO 205 colon.

Turning to `COC(=O)[C@@H](C)C[C@H](Cc1ccccc1)NC(=O)c1csc([C@@H](C[C@H](C(C)C)N(C)C(=O)[C@@H](NC(=O)[C@H]2CCCCN2C)C2CC2)OC(C)=O)n1`, the growth in the test with NCI-H23 lung is 22%; with NCI-H226 lung, 20.5%; in the test on NCI-H322M lung it was 52.2%; in the test on HOP-62 NSCLC it was 15.7%; in the test with NCI-H460 lung it was 14.1%; in the test with HOP-92 NSCLC, 31.3%. In addition, the growth in the test with NCI-H522 lung was -45.5% (active); with A549/ATCC NSCLC, 13%; in the test on 786-0 renal, 21.8%; with COLO 205 colon, -69.9% (active).

Turning to `Oc1c(O)c(Cl)c(Cl)c(Cl)c1Cl`, the growth was 26.7% in the test with NCI-H23 lung; 36.8% in the test with NCI-H226 lung; 44.5% in the test with NCI-H322M lung; 40.1% with HOP-62 NSCLC; 15.4% in the test on NCI-H460 lung; 1.08% (active) in the test with HOP-92 NSCLC. Also, the growth in the test on NCI-H522 lung is -19.6% (active); with A549/ATCC NSCLC, 20.5%; in the test on 786-0 renal, 57.2%; with COLO 205 colon, 69.8%.

For `CCCCCCCCCCCCCCCCCC1OC[C@@H](COC(=O)O[C@@H](C(=O)O[C@H]2C[C@@]3(O)[C@@H](OC(=O)c4ccccc4)[C@@H]4[C@]5(OC(C)=O)CO[C@@H]5C[C@H](O)[C@@]4(C)C(=O)[C@H](OC(C)=O)C(=C2C)C3(C)C)[C@@H](NC(=O)c2ccccc2)c2ccccc2)O1` (stereo not given in full), the growth is 54.2% in the test with NCI-H23 lung; 83.4% with NCI-H226 lung; 55.7% in the test with NCI-H322M lung; 68.4% in the test with HOP-62 NSCLC; 20.4% in the test on NCI-H460 lung; 66.4% in the test with HOP-92 NSCLC. For the same compound, the growth with NCI-H522 lung was 57.6%; in the test with A549/ATCC NSCLC it was 47.5%; in the test with 786-0 renal, 90.6%; in the test on COLO 205 colon, 13.1%.

`O=C1OCC2=C1C(c1ccccc1)c1cc3c(cc1N2)OCO3` (stereo not given): the growth is 16.1% in the test with NCI-H23 lung; -9.94% (active) with NCI-H226 lung; 46.9% with NCI-H322M lung; 15% with HOP-62 NSCLC; 5.45% (active) in the test on NCI-H460 lung; 30.8% in the test on HOP-92 NSCLC. For the same compound, the growth is -40.3% (active) in the test on NCI-H522 lung, 12.6% with A549/ATCC NSCLC, 15.9% with 786-0 renal and -65.7% (active) with COLO 205 colon.

`CCCCNC(c1ccc(Cl)cc1)C(O)c1ccc(Cl)cc1` (stereo not given): the growth is 38.5% with NCI-H23 lung; 65.7% with NCI-H226 lung; 51.4% with NCI-H322M lung; 40.6% in the test on HOP-62 NSCLC; 7.67% (active) with NCI-H460 lung; -5.31% (active) with HOP-92 NSCLC. Also, the growth with NCI-H522 lung is 35.2%; with A549/ATCC NSCLC it was 63.5%; in the test on 786-0 renal, 50%; with COLO 205 colon, -71.4% (active).

For the compound `CCOC(=O)CCC(NC(=O)C(Cc1ccc(N(CCCl)CCCl)cc1)NC=O)C(=O)OCC` (stereo not given), the growth was 1.98% (active) with NCI-H23 lung; 57.5% with NCI-H226 lung; 88% in the test on NCI-H322M lung; 113% in the test on HOP-62 NSCLC; 8.71% (active) in the test on NCI-H460 lung; -2.74% (active) in the test with HOP-92 NSCLC. The growth was -67.6% (active) in the test on NCI-H522 lung, 61.8% in the test with A549/ATCC NSCLC, -40.8% (active) with 786-0 renal and 111% with COLO 205 colon.

Consider `Nc1ccc2c(c1)oc1ccccc12`, for which the growth was 97.3% in the test on NCI-H23 lung; 93.1% in the test with NCI-H226 lung; 102% in the test on NCI-H322M lung; 103% in the test with HOP-62 NSCLC; 111% with NCI-H460 lung; 89.4% in the test on HOP-92 NSCLC. Moreover, the growth is 95.9% in the test on NCI-H522 lung, 89% in the test with A549/ATCC NSCLC, 95.7% with 786-0 renal and 123% in the test with COLO 205 colon.

Turning to `O=C(CC1(O)C(=O)N(Cc2ccccc2)c2ccccc21)c1ccc(C(=O)NCC2CCC3(CC2)OOC2(CCCCC2)OO3)cc1` (stereo not given), the growth in the test with NCI-H23 lung was -72.2% (active); with NCI-H226 lung, -34.8% (active); in the test with NCI-H322M lung it was 65.2%; in the test on HOP-62 NSCLC, -48.2% (active); in the test with NCI-H460 lung, -51.4% (active); in the test on HOP-92 NSCLC, -72% (active). The growth is -28% (active) with NCI-H522 lung, -53.6% (active) in the test on A549/ATCC NSCLC, -73.1% (active) with 786-0 renal and -52.9% (active) with COLO 205 colon.

Regarding `CC(=O)/C=C/c1ccc2c(c1)OCO2`, the growth in the test on NCI-H23 lung is 95.4%; in the test with NCI-H226 lung it was 95.2%; with NCI-H322M lung, 104%; in the test with HOP-62 NSCLC, 102%; in the test with NCI-H460 lung, 107%; with HOP-92 NSCLC, 89%. Also, the growth with NCI-H522 lung is 84.7%; with A549/ATCC NSCLC it was 95.2%; in the test on 786-0 renal, 99%; in the test with COLO 205 colon, 107%.

As to `Cc1cc(NC(=O)NCc2ccc(N3C(N)=NC(N)=NC3(C)C)cc2)ccc1S(=O)(=O)F`, the growth with NCI-H23 lung is 29.2%; in the test on NCI-H226 lung, 101%; in the test with NCI-H322M lung, 54.7%; with HOP-62 NSCLC, 23.4%; in the test on NCI-H460 lung it was 4.48% (active); with HOP-92 NSCLC, 88.9%. In addition, the growth in the test on NCI-H522 lung is 16.5%; with A549/ATCC NSCLC, -3.03% (active); in the test with 786-0 renal, 26.2%; with COLO 205 colon, 29.3%.

On to `O=C1NC(=O)C(=Cc2cn(C(=O)c3ccccc3)c3ccccc23)C(=O)N1`, for which the growth in the test on NCI-H23 lung is 98%; in the test with NCI-H226 lung it was 92.3%; with NCI-H322M lung it was 95.5%; with HOP-62 NSCLC, 93.4%; in the test on NCI-H460 lung, 97.6%; in the test with HOP-92 NSCLC, 71.8%. The growth is 85.8% with NCI-H522 lung, 101% in the test on A549/ATCC NSCLC, 101% in the test with 786-0 renal and 113% with COLO 205 colon.
